Source: PubChem BioAssay (EPA / NIEHS)
“And” between values parts separate entries of the source, which are not always exact repeats. Identical values can stand only once. Results filed as inconclusive are left out. The source holds several records for some structures; these can differ, active in one and inactive in another. The source made the active and inactive calls. How the source made its calls, unless noted: active means hit-call score of the fitted dose curve at least 0.9, where 1 is the maximum; inactive means score below 0.9.

What was measured:
[1] = biological target: human RAR-related Orphan Receptor beta (RORb), RORB (gene 6096) (UniProt Q92753); experiment: ATG_RORb_TRANS: Attagene TRANS-FACTORIAL HepG2 Assay for human RAR-related Orphan Receptor beta (RORb) (AID 2283010; active means hit-call score of the fitted dose curve at least 0.9, where 1 is the maximum)
In short: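 Read-out is reporter mRNA induction, quantified by RT-PCR with fluorescent capillary electrophoresis, 24 h post-dose in transiently transfected HepG2 expressing exogenous NR-Gal4 chimera. Activity fitted upward versus DMSO.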

[2] = biological target: human RAR-related Orphan Receptor gamma (RORg), RORC (gene 6097) (UniProt P51449); experiment: ATG_RORg_TRANS: Attagene TRANS-FACTORIAL HepG2 Assay for human RAR-related Orphan Receptor gamma (RORg) (AID 2283011; active means hit-call score of the fitted dose curve at least 0.9, where 1 is the maximum)
In short: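 Readout: reporter transcript induction (RT-PCR, fluorescent primer extension, capillary electrophoresis) after 24 h compound exposure of transiently transfected HepG2 cells carrying a RORg-Gal4 chimera and GAL4-UAS reporters; DMSO served as baseline, with increasing signal fitted.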

[3] = biological target: Retinoic acid receptor RXR-alpha (Homo sapiens) (UniProt P19793); experiment: ATG_RXRa_TRANS: Attagene TRANS-FACTORIAL HepG2 Assay for human Retinoid X Receptor alpha (RXRa) (AID 2283012; active means hit-call score of the fitted dose curve at least 0.9, where 1 is the maximum)
In short: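 TRANS format reporting activity of exogenous RXRa-Gal4 chimera in transiently transfected HepG2, 24 h exposure. Reporter transcripts quantified by RT-PCR with capillary electrophoresis, with gain of signal scored relative to DMSO.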

[4] = biological target: human Retinoid X Receptor beta (RXRb), RXRB (gene 6257) (UniProt P28702); experiment: ATG_RXRb_TRANS: Attagene TRANS-FACTORIAL HepG2 Assay for human Retinoid X Receptor beta (RXRb) (AID 2283013; active means hit-call score of the fitted dose curve at least 0.9, where 1 is the maximum)
In short: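 Readout is reporter transcript induction after 24 h dosing. It is measured by RT-PCR of total RNA followed by fluorescent capillary electrophoresis. HepG2 liver cells carry transfected multiple reporter units driven by an exogenous RXRb-Gal4 fusion; activity is relative to DMSO.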

[5] = biological target: human Thyroid Receptor alpha (THRa1), THRA (gene 7067) (UniProt P10827); experiment: ATG_THRa1_TRANS: Attagene TRANS-FACTORIAL HepG2 Assay for human Thyroid Receptor alpha (THRa1) (AID 2283014; active means hit-call score of the fitted dose curve at least 0.9, where 1 is the maximum)
In short: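 HepG2 cells transiently transfected with multiplexed GAL4-UAS reporter units for exogenous chimeric THRa1-Gal4; reporter mRNA measured 24 h after dosing by RT-PCR, 6-FAM labelling, HpaI digestion and capillary electrophoresis. Gain-of-signal fitted versus DMSO baseline.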

[6] = read-out: E-selectin (Homo sapiens) (UniProt P16581); experiment: BSK_3C_Eselectin: BioMAP Diversity Plus: 3C Assay for Eselectin Biomarker Activity (AID 2283015); conditions: primary human endothelial cells (HUVEC); actives raise or lower the signal
In short: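 Primary human umbilical vein endothelial cells (3C system) were dosed with chemical and cell-surface E-selectin measured by ELISA 24 h later. Bidirectional curve fitting used DMSO as negative control and baseline.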

[7] = read-out: Interleukin-1 alpha (IL1a), IL1A (gene 3552); experiment: BSK_BE3C_IL1a: BioMAP Diversity Plus: BE3C Assay for Interleukin-1 alpha (IL1a) Biomarker Activity (AID 2283016); conditions: primary human bronchial epithelial cells; actives raise or lower the signal
In short: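 IL-1a measured by ELISA after 24 h treatment of human primary bronchial epithelial cells, with gain or loss of signal fitted versus DMSO. Parallel cultures stained with SRB gauge overt cytotoxicity.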

[8] = read-out: Monocyte Chemoattractant Protein-1 (MCP1), CCL2 (gene 6347); experiment: BSK_3C_MCP1: BioMAP Diversity Plus: 3C Assay for Monocyte Chemoattractant Protein-1 (MCP1) Biomarker Activity (AID 2283017); conditions: primary human endothelial cells (HUVEC); actives raise or lower the signal
In short: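 Primary human umbilical vein endothelial cells (3C system) were exposed to test chemical for 24 h, after which MCP-1 was quantified by ELISA. Activity was fitted bidirectionally against DMSO as negative control and baseline.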

[9] = read-out: Monocyte Chemoattractant Protein-1 (MCP1), CCL2 (gene 6347); experiment: BSK_4H_MCP1: BioMAP Diversity Plus: 4H Assay for Monocyte Chemoattractant Protein-1 (MCP1) Biomarker Activity (AID 2283018); conditions: primary human endothelial cells (HUVEC); actives raise or lower the signal
In short: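 ELISA of MCP-1 (CCL2) 24 h after chemical dosing of HUVEC in the BioMAP 4H system. Gain or loss versus DMSO fitted; parallel SRB staining (560 nm) tracked overt cytotoxicity.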

[10] = read-out: Human Leukocyte Antigen - DR isotype (HLADR), HLA-DRA (gene 3122); experiment: BSK_3C_HLADR: BioMAP Diversity Plus: 3C Assay for Human Leukocyte Antigen - DR isotype (HLADR) Biomarker Activity (AID 2283019); conditions: primary human endothelial cells (HUVEC); actives raise or lower the signal
In short: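 Primary human umbilical vein endothelial cells (3C system) were dosed with compound and cell-surface HLA-DR was quantified by ELISA at 24 h. Activity was fitted bidirectionally against DMSO as negative control and baseline.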

[11] = read-out: Interleukin-8 (IL8), CXCL8 (gene 3576); experiment: BSK_3C_IL8: BioMAP Diversity Plus: 3C Assay for Interleukin-8 (IL8) Biomarker Activity (AID 2283020); conditions: primary human endothelial cells (HUVEC); actives raise or lower the signal
In short: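 IL-8 was measured by ELISA in HUVEC cultures 24 h after chemical dosing, with gain or loss of signal fitted relative to DMSO. Parallel SRB total-protein staining tracked overt cytotoxicity.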

[12] = BSK_3C_SRB: Viability Assessment in the BioMAP Diversity Plus: 3C Assay (AID 2283023); conditions: primary human endothelial cells (HUVEC);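 further: fitted both ways against DMSO so a hit may be signal rise or drop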
In short: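 Primary human umbilical vein endothelial cells in the 3C system were read 24 h after compound dosing. Total protein was stained with 0.1% sulforhodamine B after 10% TCA fixation and read at 560 nm, with bidirectional fitting against DMSO as baseline.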

[13] = read-out: Pselectin, SELP (gene 6403); experiment: BSK_4H_Pselectin: BioMAP Diversity Plus: 4H Assay for Pselectin Biomarker Activity (AID 2283026); conditions: primary human endothelial cells (HUVEC); actives raise or lower the signal
In short: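 ELISA of surface P-selectin on HUVEC, 24 h after dosing, with parallel SRB staining (0.1% after 10% TCA fixation, 560 nm) for overt cytotoxicity. Activity fitted in both directions relative to DMSO.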

[14] = BSK_BE3C_SRB: Viability Assessment in the BioMAP Diversity Plus: BE3C Assay (AID 2283028); conditions: primary human bronchial epithelial cells;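 on AC50: fitted both ways so AC50 may mark signal gain or loss versus DMSO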
In short: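 Human primary bronchial epithelial cells were exposed to test chemicals for 24 h. Total protein in parallel cultures was then measured by staining with 0.1% sulforhodamine B after 10% TCA fixation, with absorbance read at 560 nm. Activity was fitted bidirectionally against DMSO.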

[15] = read-out: Thrombomodulin, THBD (gene 7056); experiment: BSK_3C_Thrombomodulin: BioMAP Diversity Plus: 3C Assay for Thrombomodulin Biomarker Activity (AID 2283029); conditions: primary human endothelial cells (HUVEC); actives raise or lower the signal
In short: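 ELISA measurement of thrombomodulin on HUVEC surface 24 h after chemical dosing; activity fitted in both directions relative to DMSO vehicle.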

[16] = read-out: Urokinase-type plasminogen activator receptor (uPAR), PLAUR (gene 5329); experiment: BSK_4H_uPAR: BioMAP Diversity Plus: 4H Assay for Urokinase-type plasminogen activator receptor (uPAR) Biomarker Activity (AID 2283030); conditions: primary human endothelial cells (HUVEC); actives raise or lower the signal
In short: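 Primary human umbilical vein endothelial cells were exposed to chemical for 24 h before cell-surface uPAR was quantified by ELISA. Activity was fitted bidirectionally against the DMSO negative control baseline.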

[17] = biological target: human Vitamin D Receptor (VDR), VDR (gene 7421) (UniProt P11473); experiment: ATG_VDR_TRANS: Attagene TRANS-FACTORIAL HepG2 Assay for human Vitamin D Receptor (VDR) (AID 2283022; active means hit-call score of the fitted dose curve at least 0.9, where 1 is the maximum)
In short: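 HepG2 cells were transiently transfected with multiple GAL4-UAS reporter units, so signal reflects exogenous chimeric receptor-Gal4 activity. After 24 h compound exposure, reporter mRNA was measured by RT-PCR, fluorescent labelling and capillary electrophoresis, fitted for gain of signal versus DMSO.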

[18] = read-out: Matrix Metallopeptidase 1 (MMP1), MMP1 (gene 4312); experiment: BSK_BE3C_MMP1: BioMAP Diversity Plus: BE3C Assay for Matrix Metallopeptidase 1 (MMP1) Biomarker Activity (AID 2283024); conditions: primary human bronchial epithelial cells; actives raise or lower the signal
In short: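 ELISA measurement of MMP-1 after 24 h compound exposure of primary human bronchial epithelial cells. Changes in either direction fitted relative to DMSO; parallel SRB staining checked overt cytotoxicity.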

[19] = BSK_4H_SRB: Viability Assessment in the BioMAP Diversity Plus: 4H Assay (AID 2283027); conditions: primary human endothelial cells (HUVEC);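 further: cells exposed to compound for 24 h before staining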
In short: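 HUVEC, 24 h post-dose; 10% TCA fix, 0.1% SRB stain, A560 nm. Total protein = overt cytotoxicity, parallel to biomarker read. Bidirectional fit vs DMSO baseline.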

Measured: AC50

Chain of human Retinoid X Receptor beta (RXRb), RXRB (gene 6257) (P28702 whole entry, looked up, the tested form may be a part): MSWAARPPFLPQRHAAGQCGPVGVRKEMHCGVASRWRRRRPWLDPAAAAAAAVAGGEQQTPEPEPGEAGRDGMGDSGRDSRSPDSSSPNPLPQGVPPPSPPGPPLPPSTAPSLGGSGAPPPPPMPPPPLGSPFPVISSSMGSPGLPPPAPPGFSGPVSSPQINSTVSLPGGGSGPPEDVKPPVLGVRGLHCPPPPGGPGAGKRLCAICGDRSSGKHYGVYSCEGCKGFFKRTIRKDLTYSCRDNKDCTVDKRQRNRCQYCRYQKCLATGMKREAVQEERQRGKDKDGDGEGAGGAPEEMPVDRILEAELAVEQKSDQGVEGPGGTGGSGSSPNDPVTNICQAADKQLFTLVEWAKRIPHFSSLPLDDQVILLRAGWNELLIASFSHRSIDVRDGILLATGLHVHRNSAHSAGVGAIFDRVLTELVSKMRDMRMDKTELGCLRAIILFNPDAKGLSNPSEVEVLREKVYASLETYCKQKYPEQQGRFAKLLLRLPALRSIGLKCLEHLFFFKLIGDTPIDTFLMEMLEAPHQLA
Chain of Retinoic acid receptor RXR-alpha (Homo sapiens) (P19793 whole entry, looked up, the tested form may be a part): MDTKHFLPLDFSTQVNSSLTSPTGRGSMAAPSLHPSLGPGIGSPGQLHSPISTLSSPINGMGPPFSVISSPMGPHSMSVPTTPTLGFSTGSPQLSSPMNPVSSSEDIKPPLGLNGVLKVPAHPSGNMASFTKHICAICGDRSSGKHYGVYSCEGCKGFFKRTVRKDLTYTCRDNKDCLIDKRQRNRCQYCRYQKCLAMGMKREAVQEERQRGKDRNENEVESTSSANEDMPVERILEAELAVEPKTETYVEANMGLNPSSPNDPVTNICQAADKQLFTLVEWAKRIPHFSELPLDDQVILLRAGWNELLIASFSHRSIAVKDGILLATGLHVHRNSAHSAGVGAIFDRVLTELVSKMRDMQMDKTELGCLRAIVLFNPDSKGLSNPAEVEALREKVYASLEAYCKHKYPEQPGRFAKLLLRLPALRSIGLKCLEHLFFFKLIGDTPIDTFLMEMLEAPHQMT
Chain of human RAR-related Orphan Receptor beta (RORb), RORB (gene 6096) (Q92753 whole entry, looked up, the tested form may be a part): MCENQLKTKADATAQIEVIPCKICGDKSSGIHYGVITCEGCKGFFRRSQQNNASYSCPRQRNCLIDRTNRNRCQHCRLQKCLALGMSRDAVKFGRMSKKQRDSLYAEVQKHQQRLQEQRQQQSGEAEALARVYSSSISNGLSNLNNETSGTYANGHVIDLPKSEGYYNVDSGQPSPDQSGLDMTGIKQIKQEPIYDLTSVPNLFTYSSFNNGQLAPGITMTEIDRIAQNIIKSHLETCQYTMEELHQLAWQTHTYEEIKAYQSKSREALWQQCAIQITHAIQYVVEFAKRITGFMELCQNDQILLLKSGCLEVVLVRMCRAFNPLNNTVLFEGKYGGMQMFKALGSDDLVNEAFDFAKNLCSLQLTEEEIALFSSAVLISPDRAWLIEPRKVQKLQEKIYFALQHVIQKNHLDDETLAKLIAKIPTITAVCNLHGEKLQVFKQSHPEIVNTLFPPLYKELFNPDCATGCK
Chain of human Vitamin D Receptor (VDR), VDR (gene 7421) (P11473 whole entry, looked up, the tested form may be a part): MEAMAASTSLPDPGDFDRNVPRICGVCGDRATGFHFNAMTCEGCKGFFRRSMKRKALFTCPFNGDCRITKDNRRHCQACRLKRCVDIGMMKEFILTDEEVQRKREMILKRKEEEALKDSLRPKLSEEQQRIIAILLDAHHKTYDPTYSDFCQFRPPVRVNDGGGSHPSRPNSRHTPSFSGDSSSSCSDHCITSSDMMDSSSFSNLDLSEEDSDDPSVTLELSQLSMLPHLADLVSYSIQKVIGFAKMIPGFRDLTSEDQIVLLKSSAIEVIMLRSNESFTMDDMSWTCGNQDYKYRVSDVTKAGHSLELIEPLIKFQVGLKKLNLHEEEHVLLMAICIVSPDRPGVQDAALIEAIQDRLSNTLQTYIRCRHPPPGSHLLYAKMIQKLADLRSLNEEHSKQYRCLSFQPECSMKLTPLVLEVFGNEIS
Chain of human Thyroid Receptor alpha (THRa1), THRA (gene 7067) (P10827 whole entry, looked up, the tested form may be a part): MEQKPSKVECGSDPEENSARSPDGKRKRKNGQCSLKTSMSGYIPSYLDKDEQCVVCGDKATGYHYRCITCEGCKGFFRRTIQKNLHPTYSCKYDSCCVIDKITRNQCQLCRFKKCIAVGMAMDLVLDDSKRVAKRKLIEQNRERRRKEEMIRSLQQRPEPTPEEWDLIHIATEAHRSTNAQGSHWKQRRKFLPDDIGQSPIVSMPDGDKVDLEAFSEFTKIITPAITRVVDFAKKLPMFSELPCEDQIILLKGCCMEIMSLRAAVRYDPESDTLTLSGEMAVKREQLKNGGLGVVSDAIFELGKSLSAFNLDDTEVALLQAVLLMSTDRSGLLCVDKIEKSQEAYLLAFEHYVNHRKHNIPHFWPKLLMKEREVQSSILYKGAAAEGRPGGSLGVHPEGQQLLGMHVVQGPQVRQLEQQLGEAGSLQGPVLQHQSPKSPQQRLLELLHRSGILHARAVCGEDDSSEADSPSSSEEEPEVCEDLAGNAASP
Chain of E-selectin (Homo sapiens) (P16581 whole entry, looked up): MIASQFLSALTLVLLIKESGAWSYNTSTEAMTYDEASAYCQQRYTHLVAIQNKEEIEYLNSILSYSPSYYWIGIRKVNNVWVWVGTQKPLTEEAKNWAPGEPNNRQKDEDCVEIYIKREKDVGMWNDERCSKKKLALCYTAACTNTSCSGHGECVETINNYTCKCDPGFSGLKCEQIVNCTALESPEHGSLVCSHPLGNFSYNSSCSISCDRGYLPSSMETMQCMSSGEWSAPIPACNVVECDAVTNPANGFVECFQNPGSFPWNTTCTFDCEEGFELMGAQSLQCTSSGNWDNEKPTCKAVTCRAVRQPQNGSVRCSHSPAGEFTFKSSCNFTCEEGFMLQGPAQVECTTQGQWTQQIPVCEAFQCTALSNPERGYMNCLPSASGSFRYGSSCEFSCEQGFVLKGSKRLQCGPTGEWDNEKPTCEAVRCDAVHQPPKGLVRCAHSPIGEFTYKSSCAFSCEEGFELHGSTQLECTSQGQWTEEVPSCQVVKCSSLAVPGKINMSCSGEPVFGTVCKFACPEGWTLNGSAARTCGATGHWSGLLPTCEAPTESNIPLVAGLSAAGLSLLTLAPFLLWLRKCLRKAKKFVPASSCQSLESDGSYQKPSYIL

CC1=CCC(C(C)(C)O)CC1 (centres undefined)
inactive: [1] | [5]

CCc1cccc(O)c1
inactive: [1] | [3] | [5] | [17]

CC/C=C\CCOC(=O)C(C)C
inactive: [1] | [4] | [5] | [17]

CC(=O)CCc1ccc(O)cc1
inactive: [1] | [4] | [5] | [17]

CCCCCC#CC(=O)OC
active: [4] 100 µM
inactive: [1] | [3]

C[C@]12CC[C@@H]3c4ccc(O)cc4CC[C@H]3[C@@H]1CC[C@@H]2O
active: [6] 4.87 µM | [8] 12.2 µM | [9] 9.45 µM | [10] 16.1 µM | [16] 8.9 µM
inactive: [1] | [3] | [4] | [5] | [7] | [11] | [17] | [18] | [13] | [14] | [15]

O=S1(=O)CC(Cl)(Cl)C(Cl)(Cl)C1
inactive: [1] | [3] | [4] | [5] | [15]
active: [6] 0.611 µM | [7] 1.33 µM | [8] 0.961 µM | [9] 0.537 µM | [10] 0.327 µM | [11] 548 nM | [12] 5.02 µM | [18] 2.15 µM | [13] 194 nM | [14] 1.18 µM | [16] 0.921 µM

CCCC[N+](C)(CCCC)CCCC
inactive: [1] | [3] | [4] | [17]

O=C(O)c1cc2ccccc2cc1O
inactive: [1] | [3] | [4] | [5]

O=C1CCCCCCCCCCCC(=O)OCCO1
inactive: [1] | [5]

CCCCN(CCO)CCO
inactive: [1] | [3] | [5] | [6] | [7] | [8] | [9] | [10] | [11] | [17] | [12] | [13] | [14] | [15] | [16]

CCCCN(CCCC)CCCCCCN(CCCC)CCCC
inactive: [1] | [5] | [17]

CC1=CC(C)C(C=O)C(C)C1 (centres undefined) (tested in a mixture with another compound)
inactive: [1] | [3] | [5] | [6] | [7] | [8] | [9] | [10] | [11] | [12] | [13] | [14] | [15] | [16]

CCn1cc(C(=O)O)c(=O)c2ccc(C)nc21
inactive: [1] | [3] | [6] | [7] | [8] | [9] | [10] | [11] | [17] | [12] | [13] | [14] | [15] | [16]

CCC(C)(CCCC(C)C)OC(C)=O (centres undefined)
inactive: [1] | [3] | [17]
active: [4] 64.8 µM

O=S(=O)(O)c1cc(S(=O)(=O)O)c2c(N=Nc3ccccc3)c(O)ccc2c1
inactive: [1] | [3] | [5]

CC1=CC[C@@H]2C[C@H]1C2(C)C
inactive: [1] | [3] | [5] | [17]

c1coc(CNc2ncnc3nc[nH]c23)c1
inactive: [1] | [3] | [5] | [17]

O=c1cc[nH]cc1
inactive: [1] | [3] | [4] | [5]

CC(C)CCOC(=O)CC(C)C
active: [4] 100 µM
inactive: [1] | [3] | [5] | [17]

CCCCCCCC1CCCC1=O (centres undefined)
active: [6] 31.3 µM | [7] 34.1 µM | [8] 31.1 µM | [10] 31.6 µM | [11] 25200 nM | [12] 32.9 µM | [18] 32.8 µM | [13] 32800 nM | [16] 30.7 µM
inactive: [1] | [3] | [4] | [9] | [19] | [14] | [15]

CC(CCO)CC(C)(C)C (centres undefined)
inactive: [1] | [3] | [4] | [17]

COc1ccccc1NC(=O)CC(C)=O
inactive: [1] | [3] | [4] | [6] | [7] | [8] | [9] | [10] | [11] | [12] | [18] | [13] | [14] | [15] | [16]

CC1(C)CC(N)CC(C)(CN)C1 (centres undefined)
inactive: [1] | [3] | [4]

NCCN1CCNCC1
active: [4] 25.3 µM
inactive: [1]

CC(C)N1C(=O)c2ccccc2C1=O
inactive: [1] | [4] | [5]
